According to the OligoGym collection:
Note: reference of the scale not given here.

What follows are sequences tested against DEF6 (assay: pooled miR-30 sensor sort-seq; sequence = guide strand). Details: shRNA.
Sequence TTCATCTGGACATTCCAGTGTT has a sensor-assay potency score (higher = more potent) of 0.421.
With TTGTCCAGGATGTACTTGTTGA the sensor-assay potency score (higher = more potent) was -0.794.
For TTCTTCATCTCGCCGAGCTTTC, the sensor-assay potency score (higher = more potent) was -1.29.
TTGTGTAGGGACGTCTTCCCCT showed a sensor-assay potency score (higher = more potent) of -0.678.
Sequence TTCAGCTGCATCAACTGCTTCA has a sensor-assay potency score (higher = more potent) of 0.367.
Work on TGACCGGACGCTTATCTCCAGG yielded a sensor-assay potency score (higher = more potent) of -1.34.
With TCTTCCAGCAGTCTGGTCTGAG the sensor-assay potency score (higher = more potent) was -0.41.
In the case of AAGAGCTCCAGGAACTGCCAGA, the sensor-assay potency score (higher = more potent) is reported as -0.993.

What follows are sequences tested against DEK in the same assay as above. Details: shRNA.
In the case of TAGATTTCTAAGTTCATCGGTT, the sensor-assay potency score (higher = more potent) is reported as 0.499.
In the case of TTAACTCTTCATCTGTAGGGGG, the sensor-assay potency score (higher = more potent) is reported as 0.319.
TAACTCTTCATCTGTAGGGGGT was tested, and the sensor-assay potency score (higher = more potent) was 0.328.
Sequence TTTTACTTTTAGAAGTAGCTTT has a sensor-assay potency score (higher = more potent) of 0.164.
Work on TTTGGAACTGTTTTGATTCTTC yielded a sensor-assay potency score (higher = more potent) of 0.827.
TTTAACTCTTCATCTGTAGGGG showed a sensor-assay potency score (higher = more potent) of 0.332.
Sequence TTCTTTATCTTCATCATCTGAA has a sensor-assay potency score (higher = more potent) of 0.212.
Sequence TTTCCTTTAACTCTTCATCTGT has a sensor-assay potency score (higher = more potent) of 0.131.
With TAGTTCACTATTTACACCTGAT the sensor-assay potency score (higher = more potent) was -0.118.
For TTAATGAGGACACAGTGCCTGG, the sensor-assay potency score (higher = more potent) was -0.975.
ATCATCTGAAGACTCTTCCTTG gave a sensor-assay potency score (higher = more potent) of -0.474.
With TTATTGTTTCCTTTAACTCTTC the sensor-assay potency score (higher = more potent) was -0.171.

What follows are sequences tested against DENND3 in the same assay as above. Details: shRNA.
Sequence TTGAACACGGTCACCTTGCCTT has a sensor-assay potency score (higher = more potent) of -0.0431.
Work on TTGTAGAAATCTTTGAATGTTT yielded a sensor-assay potency score (higher = more potent) of -1.03.
For TTGATGATGTAGATGACGGAGT, the sensor-assay potency score (higher = more potent) was -0.511.
For TATCAGAACTAAACCGTCGGCT, the sensor-assay potency score (higher = more potent) was 0.0696.
Work on TATTTATCAGAACTAAACCGTC yielded a sensor-assay potency score (higher = more potent) of -0.811.
Sequence TAAATGATTCTTTACATCCCTG has a sensor-assay potency score (higher = more potent) of -0.0961.
Work on TTATCGTCCGTGGACTTGGAGT yielded a sensor-assay potency score (higher = more potent) of -1.3.
TAGATGACGGAGTCTTCCGAGC gave a sensor-assay potency score (higher = more potent) of -1.16.
In the case of TTATCAGAACTAAACCGTCGGC, the sensor-assay potency score (higher = more potent) is reported as -0.359.
With TAGAGCAGCACGTCCACCGCTT the sensor-assay potency score (higher = more potent) was 0.371.
Sequence TTCCACACCAGCACCATGCCGT has a sensor-assay potency score (higher = more potent) of -0.0924.
Work on TTGGACTTAGAAGCATTCCATT yielded a sensor-assay potency score (higher = more potent) of -1.49.

The sequences below were run against DEXI in the same assay as above. Details: shRNA.
Sequence TAACGTGGCACTCACCAGCATG has a sensor-assay potency score (higher = more potent) of -1.35.
For TAAACATCCATCGCAGCTGCAA, the sensor-assay potency score (higher = more potent) was -0.291.
In the case of AATCTCTCTTCCACTCTCCTGG, the sensor-assay potency score (higher = more potent) is reported as -0.0495.
TTAAGTAGGCACAACACTCATA showed a sensor-assay potency score (higher = more potent) of -0.271.
With TAACCTGAAATGAAGGAGCGAG the sensor-assay potency score (higher = more potent) was -0.355.
Work on TACAGGATCAGCACATTGACGA yielded a sensor-assay potency score (higher = more potent) of 0.243.
Work on TCAAAGACGTCGAGCTCCGAGT yielded a sensor-assay potency score (higher = more potent) of -0.796.
Sequence ATGTACTCCATGAGGAAGGCGT has a sensor-assay potency score (higher = more potent) of -1.19.
